The supplement of paper PMC4723716

The molecules below were run on Plasmodium falciparum NF54 gametocytes (assay: viability index relative to DMSO control (fraction); higher = less gametocyte killing). Details: gametocyte stage: Stage I viability index; 12.5 µM; incubation time: 72 h.
Method in brief: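 In 384-well plates, compound at 12.5 µM was incubated for 72 hr at 37°C under low oxygen with P. falciparum NF54 gametocytes of each stage (I–V) at 0.50% gametocytemia and 1.25% hematocrit in 40 µl of serum-containing medium. Staining used 5 µl of 5 µM MitoTracker Red CMXRos for 20 min, then 5 µl was moved into 40 µl of 500 nM dye in serum-free medium and imaged after 30 min. Dividing the gametocyte particle count by the plate mean of solvent-only wells gave the viability index.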

| Compound | viability index |
| --- | --- |
| COc1cccc(Cn2c(Oc3ccccc3)nc3c2c(=O)n(C)c(=O)n3C)c1 | 0.892 |
| COc1ccc(NC(=O)C2c3ccccc3C(=O)N(CC(C)C)C2c2cccs2)cc1Cl (stereo not drawn) | 0.0453 |
| COc1cc2cc(C(=O)Nc3ccccc3)c(N)nc2cc1OC | 0.0265 |
| CC(=O)c1ccc(NC(=O)CSc2nc(-c3ccccc3Cl)ns2)cc1 | 0.102 |
| O=C(c1ccccc1F)N(Cc1ccc(Cl)cc1)c1ccccn1 | 0.716 |
| CCN(CC)c1cc(C)c2cc(NC(=O)c3cccc(OC)c3)ccc2n1 | 0.154 |
| CCCN(CCC)CCCNC(=O)c1cc2c(-c3ccc(OC)c(OC)c3)nn(C)c2s1 | 0.302 |
| COCCNC(=O)c1ccc(OC2CCN(Cc3ccc(F)c(F)c3)CC2)c(Cl)c1 | 0.672 |
| O=C(Nc1ccc(-c2nc3cc4ccccc4cc3[nH]2)cc1)c1cccc(Br)c1 | 0.028 |
| CC(C)c1ccc(CNCC(O)c2ccccc2)cc1 (stereo not drawn) | 0.032 |
| COc1ccc(C2=C(c3ccc(OC)cc3)C3(c4ccccc4)C(=O)C2(c2ccccc2)C2C(=O)N(c4ccc(C)cc4)C(=O)C23)cc1 (stereo not drawn) | 0.682 |
| COc1cccc(C2(C)Nc3ccccc3-c3nc4ccccc4n32)c1 (stereo not drawn) | 0.113 |
| CCOc1ccc2nc(C)cc(Nc3ccc(Br)cc3)c2c1 | 0.152 |
| Cc1ccc(C)c(Cn2c(N3CCC(C(=O)NCc4cccs4)CC3)nc3ccccc32)c1 | 0.741 |
| COc1cccc(C(=O)Nc2ccc(-c3nc4ccccc4[nH]3)cc2)c1 | 0.295 |
| CCOC(=O)C1CCN(C(=O)CN2C(=O)c3ccccc3C2c2c[nH]c3ccccc23)CC1 (stereo not drawn) | 1.39 |
| O=C1c2ccccc2-c2nnc(-c3ccc(Br)cc3)cc21 | 0.844 |
| Oc1c2c(nc3ccccc13)CCCC2 | 0.828 |
| CCCCCCc1cc2cc(-c3nc4ccccc4[nH]3)c(=Nc3ccccc3C)oc2cc1O | 0.0472 |
| O=C(NC(c1ccccc1)c1ccc2cccnc2c1O)c1ccccc1 (stereo not drawn) | 0.00552 |

| Compound | viability index |
| --- | --- |
| COc1cc(C(=O)ON=C(N)Cc2cccc3ccccc23)cc(OC)c1OC | 0.0175 |
| CCOC(=O)C1(Cc2ccccc2)CCN(Cc2cccc(OC)c2O)CC1 | 0.0586 |
| O=C(O)C1Cc2c([nH]c3ccccc23)C(c2ccc(Cl)cc2Cl)N1 (stereo not drawn) | 1.04 |
| Cc1ccc(C)c(-c2csc(Nc3ccc(C)c(C)c3)n2)c1 | 0.856 |
| CCc1ccc(Nc2cc(C)c3ccc(O)cc3n2)cc1 | 0.238 |
| COc1ccc(-c2nonc2NC(=O)c2cccc(C)c2)cc1OC | 0.62 |
| CCN1CCN(c2c(C(=O)c3ccccc3)cnc3cc(OC)c(OC)cc23)CC1 | 1.03 |
| CCCOCc1cc(CN2CCN(c3cccc(Cl)c3)CC2)c(O)c2ncccc12 | 0.00962 |
| CCOc1ccc2nc(C)cc(Nc3ccc(N(C)C)cc3)c2c1 | 0.157 |
| Cc1ccc(Cn2c(N3CCC(C(=O)NCc4cccs4)CC3)nc3ccccc32)cc1 | 0.593 |
| CC1CCN(Cc2ccc(NC(=O)c3cc4ccc5cccnc5c4[nH]3)cc2)CC1 | 0.265 |
| Cc1cccc(-n2ncc3c(=O)[nH]c(-n4nc(C)cc4NC(=O)c4cc5ccccc5o4)nc32)c1 | 0.466 |
| CCOc1cc2c(cc1OCC)C(c1cc(Cl)ccc1O)NCC2 (stereo not drawn) | 0.0411 |
| COC(=O)c1ccc(Cl)c2c1C1C=CCC1C(c1cccc3ccccc13)N2 (stereo not drawn) | 0.825 |
| O=C(Nc1ccc(N2CCCCC2)c(Cl)c1)c1ccc(Br)o1 | 0.673 |
| CN(C)c1ccc(-c2nc3cc(N)ccc3[nH]2)cc1 | 0.0873 |
| COc1ccc2nc(C)cc(Nc3ccccc3O)c2c1 | 0.139 |
| COc1cccc(Nc2nc(N)c3ccccc3n2)c1 | 0.131 |
| O=C(CSc1ccc2nnc(-c3cccc(F)c3)n2n1)Nc1ccc2c(c1)OCO2 | 1.01 |

Same assay, conditions: gametocyte stage: Stage II viability index; 12.5 µM; incubation time: 72 h

| Compound | viability index |
| --- | --- |
| COc1cccc(Cn2c(Oc3ccccc3)nc3c2c(=O)n(C)c(=O)n3C)c1 | 0.853 |
| COc1ccc(NC(=O)C2c3ccccc3C(=O)N(CC(C)C)C2c2cccs2)cc1Cl (stereo not drawn) | 0.00483 |
| COc1cc2cc(C(=O)Nc3ccccc3)c(N)nc2cc1OC | 0.434 |
| CC(=O)c1ccc(NC(=O)CSc2nc(-c3ccccc3Cl)ns2)cc1 | 0.308 |
| O=C(c1ccccc1F)N(Cc1ccc(Cl)cc1)c1ccccn1 | 0.955 |
| CCN(CC)c1cc(C)c2cc(NC(=O)c3cccc(OC)c3)ccc2n1 | 0.563 |
| CCCN(CCC)CCCNC(=O)c1cc2c(-c3ccc(OC)c(OC)c3)nn(C)c2s1 | 0.754 |
| COCCNC(=O)c1ccc(OC2CCN(Cc3ccc(F)c(F)c3)CC2)c(Cl)c1 | 0.812 |
| O=C(Nc1ccc(-c2nc3cc4ccccc4cc3[nH]2)cc1)c1cccc(Br)c1 | 0.421 |
| CC(C)c1ccc(CNCC(O)c2ccccc2)cc1 (stereo not drawn) | 0.118 |
| COc1ccc(C2=C(c3ccc(OC)cc3)C3(c4ccccc4)C(=O)C2(c2ccccc2)C2C(=O)N(c4ccc(C)cc4)C(=O)C23)cc1 (stereo not drawn) | 0.679 |
| COc1cccc(C2(C)Nc3ccccc3-c3nc4ccccc4n32)c1 (stereo not drawn) | 0.0986 |
| CCOc1ccc2nc(C)cc(Nc3ccc(Br)cc3)c2c1 | 0.407 |
| Cc1ccc(C)c(Cn2c(N3CCC(C(=O)NCc4cccs4)CC3)nc3ccccc32)c1 | 0.378 |
| COc1cccc(C(=O)Nc2ccc(-c3nc4ccccc4[nH]3)cc2)c1 | 0.595 |
| CCOC(=O)C1CCN(C(=O)CN2C(=O)c3ccccc3C2c2c[nH]c3ccccc23)CC1 (stereo not drawn) | 0.924 |
| O=C1c2ccccc2-c2nnc(-c3ccc(Br)cc3)cc21 | 0.875 |
| Oc1c2c(nc3ccccc13)CCCC2 | 0.959 |
| CCCCCCc1cc2cc(-c3nc4ccccc4[nH]3)c(=Nc3ccccc3C)oc2cc1O | 0.138 |
| O=C(NC(c1ccccc1)c1ccc2cccnc2c1O)c1ccccc1 (stereo not drawn) | 0.029 |

| Compound | viability index |
| --- | --- |
| COc1cc(C(=O)ON=C(N)Cc2cccc3ccccc23)cc(OC)c1OC | 0.0391 |
| CCOC(=O)C1(Cc2ccccc2)CCN(Cc2cccc(OC)c2O)CC1 | 0.0716 |
| O=C(O)C1Cc2c([nH]c3ccccc23)C(c2ccc(Cl)cc2Cl)N1 (stereo not drawn) | 0.891 |
| Cc1ccc(C)c(-c2csc(Nc3ccc(C)c(C)c3)n2)c1 | 0.815 |
| CCc1ccc(Nc2cc(C)c3ccc(O)cc3n2)cc1 | 0.256 |
| COc1ccc(-c2nonc2NC(=O)c2cccc(C)c2)cc1OC | 0.55 |
| CCN1CCN(c2c(C(=O)c3ccccc3)cnc3cc(OC)c(OC)cc23)CC1 | 0.988 |
| CCCOCc1cc(CN2CCN(c3cccc(Cl)c3)CC2)c(O)c2ncccc12 | 0.0225 |
| CCOc1ccc2nc(C)cc(Nc3ccc(N(C)C)cc3)c2c1 | 0.571 |
| Cc1ccc(Cn2c(N3CCC(C(=O)NCc4cccs4)CC3)nc3ccccc32)cc1 | 0.289 |
| CC1CCN(Cc2ccc(NC(=O)c3cc4ccc5cccnc5c4[nH]3)cc2)CC1 | 0.505 |
| Cc1cccc(-n2ncc3c(=O)[nH]c(-n4nc(C)cc4NC(=O)c4cc5ccccc5o4)nc32)c1 | 0.473 |
| CCOc1cc2c(cc1OCC)C(c1cc(Cl)ccc1O)NCC2 (stereo not drawn) | 0.0883 |
| COC(=O)c1ccc(Cl)c2c1C1C=CCC1C(c1cccc3ccccc13)N2 (stereo not drawn) | 0.795 |
| O=C(Nc1ccc(N2CCCCC2)c(Cl)c1)c1ccc(Br)o1 | 0.726 |
| CN(C)c1ccc(-c2nc3cc(N)ccc3[nH]2)cc1 | 0.566 |
| COc1ccc2nc(C)cc(Nc3ccccc3O)c2c1 | 0.625 |
| COc1cccc(Nc2nc(N)c3ccccc3n2)c1 | 0.524 |
| O=C(CSc1ccc2nnc(-c3cccc(F)c3)n2n1)Nc1ccc2c(c1)OCO2 | 1.02 |
